From PubChem BioAssay (NCATS)
“And” between values parts separate entries of the source, which are not always exact repeats. Equal values may be shown once. Results filed as inconclusive are left out. The source made the active and inactive calls. The call rests on the fitted dose curve; in most records, active means well fitted inhibition curve with a large enough effect; inconclusive means small, poorly fitted or top-dose-only effect; inactive means flat fitted curve, though single readings scatter.

Experiments:
CRL-7250 = normal cell line; experiment: Cytotoxic Profiling of Annotated Libraries Using Quantitative High-Throughput Screening (AID 1296008); conditions: Five cell lines viability, CellTiter-Glo ATP luminescence, 48-72 h; max response: hits give low values; on max response: on the % scale 0 is the no-effect control and ±100 the full control effect
Outline: (§1)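 Compounds were pin-transferred onto cells and incubated 48 or 72 hr at 37 degree Celsius, 95% humidity. CellTiter-Glo was added, plates sat 10 min at room temperature, then ATP-coupled luminescence was imaged as the viability read-out.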

HEK293 = experiment: as above; conditions: Five cell lines viability, CellTiter-Glo ATP luminescence, 48-72 h; max response: hits give low values
Outline: as §1

HaCat = experiment: as above; conditions: Five cell lines viability, CellTiter-Glo ATP luminescence, 48-72 h; max response: hits give low values
Outline: as §1

KB-3-1 = experiment: as above; conditions: Five cell lines viability, CellTiter-Glo ATP luminescence, 48-72 h; max response: hits give low values
Outline: as §1

PC49 = experiment: qHTS profiling for inhibitors of Plasmodium falciparum proliferation (AID 504749); conditions: P. falciparum in erythrocytes, SYBR Green DNA, 72 h; series mostly up to 28.7 µM
Outline: (§2)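 Quantitative HTS: compounds pinned into medium, infected erythrocytes added (0.3% parasitemia, 2.5% hematocrit), 72 h culture at 37 C under 5% CO2. Saponin/Triton lysis with SYBR Green I, overnight RT, then fluorescence read.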

SC27B = experiment: as above; conditions: P. falciparum in erythrocytes, SYBR Green DNA, 72 h; series mostly up to 28.7 µM
Outline: as §2

TAB109 = experiment: as above; conditions: P. falciparum in erythrocytes, SYBR Green DNA, 72 h; series mostly up to 28.7 µM
Outline: as §2

TAB113 = experiment: as above; conditions: P. falciparum in erythrocytes, SYBR Green DNA, 72 h; series mostly up to 28.7 µM
Outline: as §2

TAB165 = experiment: as above; conditions: P. falciparum in erythrocytes, SYBR Green DNA, 72 h; series mostly up to 28.7 µM
Outline: as §2

W2 = experiment: as above; conditions: P. falciparum in erythrocytes, SYBR Green DNA, 72 h; series mostly up to 28.7 µM
Outline: as §2
Further: nearly all actives have a fitted effect of over 60% in size.
Potency means the concentration at half of the fitted maximal effect.

Cc1cccc(C)c1NC(=O)c1cc(S(N)(=O)=O)c(Cl)cc1O
inactive: outcome (CRL-7250) | outcome (HEK293) | outcome (HaCat) | max response (KB-3-1) -20.9%

CN(CC1(C)CCCO1)S(=O)(=O)c1ccc(Cl)c(S(N)(=O)=O)c1 (configuration not stated)
inactive: max response (CRL-7250) 1.85% | max response (HEK293) -6.48% | max response (HaCat) -20.1% | outcome (KB-3-1)

O=C(NN1CCCC1)NS(=O)(=O)c1ccc(Cl)cc1
inactive: max response (CRL-7250) -14.3% | max response (HEK293) 2.09% | max response (HaCat) -45.6% | max response (KB-3-1) 5.98%

C[C@H]1NCc2cc(-c3ccc4c(=O)c(C(=O)O)cn(C5CC5)c4c3OC(F)F)ccc21
inactive: max response (CRL-7250) -16.7% | max response (HEK293) -17.6% | max response (HaCat) -3.8% | max response (KB-3-1) -9.83%

O=C(CO)[C@@H](O)[C@H](O)[C@@H](O)CO
inactive: outcome (CRL-7250) | outcome (HEK293) | max response (HaCat) 3.88% | max response (KB-3-1) -7.71%

Nc1c[n+](N2CCOCC2)no1
inactive: outcome (CRL-7250) | outcome (HEK293) | max response (HaCat) -23.5% | max response (KB-3-1) -10.9%

Oc1ccc(CCNCCCCCCNCCc2ccccc2)cc1O
inactive: max response (CRL-7250) -8.57% | outcome (HaCat) | max response (KB-3-1) -20.6%
active: Potency (HEK293) 23.7 µM

Cc1ccccc1C(=O)N1CC/C(=N\OS(=O)(=O)O)c2ccc(Cl)cc21
inactive: max response (CRL-7250) 3.76% | max response (HEK293) -7.21% | max response (HaCat) -13.2% | max response (KB-3-1) 9.71%

O=C(CCCCCCCCC#CI)Oc1ccccc1
inactive: max response (CRL-7250) 1.88% | outcome (HEK293) | outcome (HaCat) | outcome (KB-3-1)

CC(=O)OCC[N+](C)(C)C
inactive: max response (CRL-7250) -0.18% | outcome (HEK293) | max response (HaCat) -14.7% | max response (KB-3-1) 2.39%

COC(=O)C1=CO[C@@H](O)[C@@H]2C(CO)=CC[C@H]12
inactive: max response (CRL-7250) 0.169% | max response (HEK293) -25.4% | max response (HaCat) -1.37% | max response (KB-3-1) -12.1%

Oc1ccccc1
inactive: max response (CRL-7250) -1.94% | max response (HEK293) -1.05% | outcome (HaCat) | max response (KB-3-1) -6.38%

O=C(O)c1ccccc1Nc1cc(Cl)ccc1C(=O)O
inactive: max response (CRL-7250) 2.83% | max response (HEK293) -2.68% | outcome (HaCat) | max response (KB-3-1) -6.82%

Cc1ccc(O)cc1
inactive: max response (CRL-7250) -3.08% | max response (HEK293) 0.45% | outcome (HaCat) | max response (KB-3-1) -1.63% and -10.4%

OCc1cccnc1
inactive: max response (CRL-7250) -0.394% | max response (HEK293) -2.02% | max response (HaCat) 3.51% | max response (KB-3-1) 3.27%

Nc1c(NC/C=C\COc2cc(CN3CCCCC3)ccn2)c(=O)c1=O
inactive: max response (CRL-7250) -21.7% | max response (HEK293) -20.2% | max response (HaCat) -11%
active: Potency (KB-3-1) 23.1 µM

NC(=O)COCCN1CCN(C(c2ccccc2)c2ccc(Cl)cc2)CC1 (configuration not stated)
inactive: max response (CRL-7250) 0.918% | max response (HEK293) 1.14% | max response (HaCat) -16.4% | max response (KB-3-1) -17.1%

O=[N+]([O-])c1nccn1CO[C@@H](CO)[C@H](O)CO
inactive: max response (CRL-7250) -17.9% | max response (HEK293) 4% | outcome (HaCat) | max response (KB-3-1) 2.05%

CC1CCCCN1CCCOC(=O)c1ccc(OC2CCCCC2)cc1 (configuration not stated)
inactive: max response (CRL-7250) -16.2% | outcome (HaCat)

CCCc1ccc(OCC(=O)N2CCN(C(=O)COc3ccc(CCC)cc3OC)CC2)c(OC)c1
inactive: max response (CRL-7250) -1.28% | max response (HaCat) 5%

CC1CC(=O)NN=C1c1ccc(NCC(C)(C)NCC(O)COc2cc(Cl)ccc2C#N)cc1 (configuration not stated)
inactive: max response (CRL-7250) -11.5% | max response (HaCat) -12.2%

CCCCCCCCCCCCCC[N+](C)(C)C
inactive: Potency (PC49)
active: Potency (SC27B) 6.31 µM | Potency (TAB109) 4.47 µM | Potency (TAB113) 5.01 µM | Potency (TAB165) 5.62 µM | Potency (W2) 4.26 µM | Potency (CRL-7250) 7.5 µM | Potency (HEK293) 2.66 µM | Potency (HaCat) 5.96 µM | Potency (KB-3-1) 16.4 µM

O=C1NC(=O)/C(=C/c2ccc3c(c2)OC(F)(F)O3)S1
inactive: max response (CRL-7250) 4.23% | max response (HaCat) -3.64%

CN(C)[C@@H]1C(=O)C(C(N)=O)=C(O)[C@@]2(O)C(=O)C3=C(O)c4c(O)cccc4C[C@H]3C[C@@H]12
inactive: max response (CRL-7250) -0.669% | max response (HaCat) -5.74%
